In PubChem BioAssay (EPA / NIEHS):
Records with an inconclusive call do not appear. Activity calls are given as the source filed them. Rule for the calls, unless noted: active = hit-call score of the fitted dose curve at least 0.9, where 1 is the maximum; inactive = score below 0.9.

Tests used:
[1] = molecular target: Nuclear respiratory factor 1 (Homo sapiens) (UniProt Q16656); experiment: ATG_NRF1_CIS: Attagene CIS-FACTORIAL HepG2 Assay for human Nuclear Respiratory Factor 1 (NRF1) Orphan Gene (AID 2282987); conditions: HepG2 NRF1 cis-element reporter, Attagene multiplex; actives raise or lower the signal
How it was run: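 Measured: fluorescent reporter-specific RT-PCR products from transfected HepG2 cells, separated by capillary electrophoresis. Exposure lasted 24 h. Analysis used bidirectional curve fitting with DMSO as negative control.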

[2] = ATG_NFI_CIS: Attagene CIS-FACTORIAL HepG2 Assay for human Nuclear Factor I (NFI) (AID 2282989); conditions: HepG2 cis-regulatory reporter, NFI response element transcription; actives raise or lower the signal
How it was run: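 Cells: human liver HepG2, transiently transfected with promoter-regulated reporter transcription units. Exposure 24 h. Detection: fluorescent RT-PCR products separated by capillary electrophoresis, normalised to DMSO negative control.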

[3] = molecular target: Myc proto-oncogene protein (Homo sapiens) (UniProt P01106); experiment: ATG_Myc_CIS: Attagene CIS-FACTORIAL HepG2 Assay for human Myelocytomatosis (Myc) Proto-Oncogene Transcription Factor (AID 2282990); conditions: HepG2, Attagene cis-reporter transcription factor activity; actives raise or lower the signal
How it was run: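 After 24 h chemical treatment of HepG2 cells carrying multiplexed cis-regulated reporter constructs, reporter transcripts quantified by RT-PCR and capillary electrophoresis of fluorescent fragments. Gain or loss fitted against DMSO baseline.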

[4] = ATG_Oct_MLP_CIS: Attagene CIS-FACTORIAL HepG2 Assay for human Octamer-Binding Transcription Factor (Oct) (AID 2282993); conditions: HepG2 Attagene cis-factorial Oct reporter, mRNA; actives raise or lower the signal
How it was run: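 HepG2, transient MRTU transfection, cis promoter elements; 24 h dosing; RT-PCR/CE fluorescence read-out of reporter mRNA; fit both directions vs DMSO.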

[5] = molecular target: Cellular tumor antigen p53 (Homo sapiens) (UniProt P04637); experiment: ATG_p53_CIS: Attagene CIS-FACTORIAL HepG2 Assay for human p53 Transcription Factor (AID 2282994); conditions: HepG2 p53 cis-element reporter, Attagene mRNA; actives raise or lower the signal
How it was run: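 Multiplexed reporter mRNA assay in human HepG2 liver cells; cis-regulated units report endogenous factor activity. Values come from bidirectional curve fitting against DMSO negative control after 24 h treatment.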

[6] = BSK_3C_TissueFactor: BioMAP Diversity Plus: 3C Assay for Tissue Factor Biomarker Activity (AID 2282997); conditions: BioMAP 3C HUVEC, tissue factor biomarker readout; actives raise or lower the signal
How it was run: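 ELISA read-out of Tissue Factor levels on human umbilical vein endothelium collected 24 h after chemical dosing. Gain or loss of signal was fitted relative to DMSO.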

[7] = BSK_3C_uPAR: BioMAP Diversity Plus: 3C Assay for Urokinase-type plasminogen activator receptor (uPAR) Biomarker Activity (AID 2282998); conditions: BioMAP 3C HUVEC, uPAR biomarker ELISA; actives raise or lower the signal
How it was run: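 A multiplexed primary-cell system built on human umbilical vein endothelium was used, with chemical present for 24 h before reading. Cell-surface uPAR was detected by ELISA; signal change in either direction counted against DMSO.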

[8] = BSK_3C_VCAM1: BioMAP Diversity Plus: 3C Assay for Vascular cell adhesion molecule 1 (VCAM1) Biomarker Activity (AID 2282999); conditions: BioMAP 3C HUVEC, VCAM1 ELISA, cytokine-stimulated; actives raise or lower the signal
How it was run: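 Endothelial cells from human umbilical vein are treated with test chemical. At 24 h, VCAM-1 is measured by ELISA, and responses in either direction are fitted relative to DMSO.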

[9] = BSK_4H_Eotaxin3: BioMAP Diversity Plus: 4H Assay for Eotaxin 3 Biomarker Activity (AID 2283000); conditions: primary human endothelial cells (HUVEC); actives raise or lower the signal
How it was run: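 Chemicals were added to human umbilical vein endothelium cultures, and Eotaxin-3 was quantified by ELISA at 24 h. Values were derived by bidirectional fitting with DMSO serving as negative control and activity baseline.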

[10] = molecular target: human Peroxisome Proliferator-activated Receptor alpha (PPARa), PPARA (gene 5465) (UniProt Q07869); experiment: ATG_PPARa_TRANS: Attagene TRANS-FACTORIAL HepG2 Assay for human Peroxisome Proliferator-activated Receptor alpha (PPARa) (AID 2283001; active = hit-call score of the fitted dose curve at least 0.9, where 1 is the maximum;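 for AC50: potency for gain of reporter signal over DMSO so agonist or activator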)
How it was run: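 Reporter transcripts from GAL4-UAS units in transfected HepG2 were quantified 24 h after dosing. Detection used reverse transcription, PCR, fluorescent primer extension and capillary electrophoresis, with DMSO as baseline.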

[11] = BSK_3C_Proliferation: Cell Proliferation Assessment in the BioMAP Diversity Plus: 3C Assay (AID 2283006); conditions: primary human endothelial cells (HUVEC);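 for AC50: potency may reflect either rise or fall in cell number versus DMSO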
How it was run: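 Proliferation of human vascular endothelial primary cells after 48 h dosing, quantified as SRB-stained protein at 560 nm relative to DMSO.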

[12] = read-out: Intercellular Adhesion Molecule 1 (ICAM1), ICAM1 (gene 3383); experiment: BSK_3C_ICAM1: BioMAP Diversity Plus: 3C Assay for Intercellular Adhesion Molecule 1 (ICAM1) Biomarker Activity (AID 2283003); conditions: primary human endothelial cells (HUVEC); actives raise or lower the signal
How it was run: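 Human vascular endothelial primary cells, 3C conditions, 24 h treatment. ICAM-1 by ELISA.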

[13] = molecular target: Retinoic acid receptor alpha (Homo sapiens) (UniProt P10276); experiment: ATG_RARa_TRANS: Attagene TRANS-FACTORIAL HepG2 Assay for human Retinoic Acid Receptor alpha (RARa) (AID 2283005; active = hit-call score of the fitted dose curve at least 0.9, where 1 is the maximum)
How it was run: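 Reporter transcripts, measured by RT-PCR with fluorescent labeling and capillary electrophoresis after 24 h dosing, reflect activity of an exogenous human RARa–GAL4 fusion in transiently transfected HepG2. Fitted for increase relative to DMSO.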

[14] = molecular target: human Peroxisome Proliferator-activated Receptor delta (PPARd), PPARD (gene 5467) (UniProt Q03181); experiment: ATG_PPARd_TRANS: Attagene TRANS-FACTORIAL HepG2 Assay for human Peroxisome Proliferator-activated Receptor delta (PPARd) (AID 2283002; active = hit-call score of the fitted dose curve at least 0.9, where 1 is the maximum)
How it was run: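 Read-out is induced reporter mRNA, quantified by RT-PCR with fluorescent labelling and capillary electrophoresis after 24 h dosing. Cells are HepG2 transiently carrying multiple GAL4-UAS reporter units driven by exogenous NR-GAL4 chimeras; DMSO serves as baseline.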

[15] = molecular target: Nuclear receptor subfamily 1 group I member 2 (Homo sapiens) (UniProt O75469); experiment: ATG_PXR_TRANS: Attagene TRANS-FACTORIAL HepG2 Assay for human Pregnane X Receptor (PXR) (AID 2283008; active = hit-call score of the fitted dose curve at least 0.9, where 1 is the maximum)
How it was run: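 Measures mRNA induction of a GAL4-UAS-driven reporter in human HepG2 cells transiently expressing PXR fused to Gal4, following 24 h treatment. DMSO served as negative control and baseline.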

[16] = molecular target: human Retinoic Acid Receptor beta (RARb), RARB (gene 5915) (UniProt P10826); experiment: ATG_RARb_TRANS: Attagene TRANS-FACTORIAL HepG2 Assay for human Retinoic Acid Receptor beta (AID 2283004; active = hit-call score of the fitted dose curve at least 0.9, where 1 is the maximum)
How it was run: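 Transient transfection of HepG2 with multiple reporter units → chemical dosing, 24 h → total RNA isolation → RT with oligo(dT) → reporter-specific PCR, 6-FAM primer extension, HpaI digest → capillary electrophoresis. Positive direction vs DMSO control.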

[17] = molecular target: Peroxisome proliferator-activated receptor gamma (Homo sapiens) (UniProt P37231); experiment: ATG_PPARg_TRANS: Attagene TRANS-FACTORIAL HepG2 Assay for human Peroxisome Proliferator-activated Receptor-gamma (PPARg) (AID 2283007; active = hit-call score of the fitted dose curve at least 0.9, where 1 is the maximum)
How it was run: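 Twenty-four hours after chemical dosing of transiently transfected HepG2 cells, isolated RNA was converted to cDNA, reporter sequences amplified and 6-FAM-labelled, then HpaI-digested and analysed by capillary electrophoresis. Signal increase against DMSO was fitted.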

[18] = molecular target: human Retinoic Acid Receptor gamma (RARg), RARG (gene 5916) (UniProt P13631); experiment: ATG_RARg_TRANS: Attagene TRANS-FACTORIAL HepG2 Assay for human Retinoic Acid Receptor gamma (RARg) (AID 2283009; active = hit-call score of the fitted dose curve at least 0.9, where 1 is the maximum)
How it was run: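 HepG2, RARg-GAL4 TRANS system, 24 h exposure; reporter mRNA by RT-PCR + CE fluorescence; increase over DMSO.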

Measured: AC50

Cellular tumor antigen p53 (Homo sapiens), sequence (P04637 whole entry, looked up): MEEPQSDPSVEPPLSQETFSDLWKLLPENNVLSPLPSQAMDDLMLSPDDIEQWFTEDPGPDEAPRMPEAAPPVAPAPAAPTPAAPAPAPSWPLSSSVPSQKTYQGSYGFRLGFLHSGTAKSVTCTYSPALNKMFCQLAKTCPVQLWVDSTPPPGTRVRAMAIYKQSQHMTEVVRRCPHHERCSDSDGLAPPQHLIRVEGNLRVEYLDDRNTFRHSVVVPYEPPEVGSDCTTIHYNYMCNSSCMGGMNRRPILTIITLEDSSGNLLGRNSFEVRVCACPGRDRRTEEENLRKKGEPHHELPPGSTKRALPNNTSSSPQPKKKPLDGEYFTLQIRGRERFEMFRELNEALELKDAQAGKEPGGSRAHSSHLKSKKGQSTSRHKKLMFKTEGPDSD
Nuclear receptor subfamily 1 group I member 2 (Homo sapiens), sequence (O75469 whole entry, looked up, the tested form may be a part): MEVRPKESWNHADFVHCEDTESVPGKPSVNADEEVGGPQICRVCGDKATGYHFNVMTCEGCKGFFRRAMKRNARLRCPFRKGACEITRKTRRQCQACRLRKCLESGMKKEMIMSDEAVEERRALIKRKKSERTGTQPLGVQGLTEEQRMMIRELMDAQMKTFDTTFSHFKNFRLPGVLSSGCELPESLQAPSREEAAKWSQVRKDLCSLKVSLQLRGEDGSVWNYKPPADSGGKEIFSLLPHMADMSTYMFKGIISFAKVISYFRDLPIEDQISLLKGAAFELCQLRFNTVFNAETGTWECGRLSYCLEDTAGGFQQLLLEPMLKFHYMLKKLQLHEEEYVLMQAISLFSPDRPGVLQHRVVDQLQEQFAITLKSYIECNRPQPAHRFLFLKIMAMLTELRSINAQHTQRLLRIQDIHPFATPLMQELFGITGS
Nuclear respiratory factor 1 (Homo sapiens), sequence (Q16656 whole entry, looked up): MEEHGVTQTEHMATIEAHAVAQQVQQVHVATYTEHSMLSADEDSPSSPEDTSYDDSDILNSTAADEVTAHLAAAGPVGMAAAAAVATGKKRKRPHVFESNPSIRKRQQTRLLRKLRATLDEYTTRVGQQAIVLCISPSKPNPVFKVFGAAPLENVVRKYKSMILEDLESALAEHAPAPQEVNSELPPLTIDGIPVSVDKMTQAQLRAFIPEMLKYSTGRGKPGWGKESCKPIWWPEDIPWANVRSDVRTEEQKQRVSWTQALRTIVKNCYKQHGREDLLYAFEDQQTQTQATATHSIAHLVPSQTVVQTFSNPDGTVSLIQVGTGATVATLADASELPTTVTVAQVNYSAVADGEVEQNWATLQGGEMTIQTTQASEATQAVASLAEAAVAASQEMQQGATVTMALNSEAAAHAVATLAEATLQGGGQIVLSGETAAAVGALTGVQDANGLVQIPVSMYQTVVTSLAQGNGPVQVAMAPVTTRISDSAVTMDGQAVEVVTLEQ
Myc proto-oncogene protein (Homo sapiens), sequence (P01106 whole entry, looked up, the tested form may be a part): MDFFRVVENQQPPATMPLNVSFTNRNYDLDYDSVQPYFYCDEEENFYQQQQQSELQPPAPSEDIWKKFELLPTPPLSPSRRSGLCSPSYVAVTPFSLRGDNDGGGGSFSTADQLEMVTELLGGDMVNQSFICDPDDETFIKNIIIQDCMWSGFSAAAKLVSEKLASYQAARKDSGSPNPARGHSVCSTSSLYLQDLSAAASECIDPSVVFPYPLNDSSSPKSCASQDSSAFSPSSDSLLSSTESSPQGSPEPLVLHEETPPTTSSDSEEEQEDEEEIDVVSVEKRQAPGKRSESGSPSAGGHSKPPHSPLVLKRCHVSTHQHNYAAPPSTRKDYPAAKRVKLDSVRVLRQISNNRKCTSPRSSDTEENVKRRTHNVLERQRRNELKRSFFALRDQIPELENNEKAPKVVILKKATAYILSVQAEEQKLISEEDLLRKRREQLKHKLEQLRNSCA
human Peroxisome Proliferator-activated Receptor delta (PPARd), PPARD (gene 5467), sequence (Q03181 whole entry, looked up, the tested form may be a part): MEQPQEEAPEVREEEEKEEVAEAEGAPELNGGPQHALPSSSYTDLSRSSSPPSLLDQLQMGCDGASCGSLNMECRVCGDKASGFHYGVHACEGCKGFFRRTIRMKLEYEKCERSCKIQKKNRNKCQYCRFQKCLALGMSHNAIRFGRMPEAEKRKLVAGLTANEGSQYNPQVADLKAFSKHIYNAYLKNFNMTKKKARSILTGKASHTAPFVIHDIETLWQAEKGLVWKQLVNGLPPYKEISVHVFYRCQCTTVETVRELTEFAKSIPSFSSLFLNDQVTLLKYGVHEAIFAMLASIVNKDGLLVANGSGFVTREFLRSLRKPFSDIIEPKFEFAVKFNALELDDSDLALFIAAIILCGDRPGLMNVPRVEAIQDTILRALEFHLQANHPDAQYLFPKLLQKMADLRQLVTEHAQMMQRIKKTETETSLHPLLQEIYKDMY
Retinoic acid receptor alpha (Homo sapiens), sequence (P10276 whole entry, looked up, the tested form may be a part): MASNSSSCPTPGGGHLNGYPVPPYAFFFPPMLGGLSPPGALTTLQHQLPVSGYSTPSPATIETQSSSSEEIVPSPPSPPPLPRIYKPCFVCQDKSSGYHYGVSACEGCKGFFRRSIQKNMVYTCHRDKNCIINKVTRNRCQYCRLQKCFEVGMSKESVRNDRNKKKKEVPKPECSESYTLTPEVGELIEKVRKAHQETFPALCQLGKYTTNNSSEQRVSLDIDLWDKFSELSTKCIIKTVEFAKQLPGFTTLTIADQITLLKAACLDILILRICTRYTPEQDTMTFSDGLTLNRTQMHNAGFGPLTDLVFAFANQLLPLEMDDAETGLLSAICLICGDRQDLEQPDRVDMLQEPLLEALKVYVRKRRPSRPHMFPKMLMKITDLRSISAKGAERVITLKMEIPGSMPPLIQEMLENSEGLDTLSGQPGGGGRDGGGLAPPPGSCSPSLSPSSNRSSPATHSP
human Peroxisome Proliferator-activated Receptor alpha (PPARa), PPARA (gene 5465), sequence (Q07869 whole entry, looked up, the tested form may be a part): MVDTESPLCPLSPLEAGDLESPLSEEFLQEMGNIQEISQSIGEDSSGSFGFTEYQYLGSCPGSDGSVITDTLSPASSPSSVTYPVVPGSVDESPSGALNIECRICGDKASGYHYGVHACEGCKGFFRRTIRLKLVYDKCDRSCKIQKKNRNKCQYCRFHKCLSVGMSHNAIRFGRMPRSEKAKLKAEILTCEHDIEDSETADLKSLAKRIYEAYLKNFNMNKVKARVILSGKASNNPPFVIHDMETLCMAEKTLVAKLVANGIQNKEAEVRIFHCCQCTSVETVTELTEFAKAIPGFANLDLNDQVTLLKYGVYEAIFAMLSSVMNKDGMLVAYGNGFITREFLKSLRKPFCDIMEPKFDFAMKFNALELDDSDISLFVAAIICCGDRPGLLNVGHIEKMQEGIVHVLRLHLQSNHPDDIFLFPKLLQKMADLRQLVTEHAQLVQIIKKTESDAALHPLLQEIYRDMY
human Retinoic Acid Receptor gamma (RARg), RARG (gene 5916), sequence (P13631 whole entry, looked up, the tested form may be a part): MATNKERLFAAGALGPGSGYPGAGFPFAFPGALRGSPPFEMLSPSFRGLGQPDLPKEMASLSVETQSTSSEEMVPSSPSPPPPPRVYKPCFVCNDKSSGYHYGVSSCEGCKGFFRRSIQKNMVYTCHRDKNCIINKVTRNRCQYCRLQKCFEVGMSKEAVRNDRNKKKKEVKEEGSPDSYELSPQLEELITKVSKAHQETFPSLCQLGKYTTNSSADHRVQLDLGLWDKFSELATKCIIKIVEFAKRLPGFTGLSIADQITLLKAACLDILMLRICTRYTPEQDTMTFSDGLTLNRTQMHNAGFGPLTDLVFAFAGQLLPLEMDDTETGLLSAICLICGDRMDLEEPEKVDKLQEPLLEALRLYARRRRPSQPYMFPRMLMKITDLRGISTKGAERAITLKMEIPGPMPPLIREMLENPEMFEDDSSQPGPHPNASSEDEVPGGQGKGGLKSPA
Peroxisome proliferator-activated receptor gamma (Homo sapiens), sequence (P37231 whole entry, looked up): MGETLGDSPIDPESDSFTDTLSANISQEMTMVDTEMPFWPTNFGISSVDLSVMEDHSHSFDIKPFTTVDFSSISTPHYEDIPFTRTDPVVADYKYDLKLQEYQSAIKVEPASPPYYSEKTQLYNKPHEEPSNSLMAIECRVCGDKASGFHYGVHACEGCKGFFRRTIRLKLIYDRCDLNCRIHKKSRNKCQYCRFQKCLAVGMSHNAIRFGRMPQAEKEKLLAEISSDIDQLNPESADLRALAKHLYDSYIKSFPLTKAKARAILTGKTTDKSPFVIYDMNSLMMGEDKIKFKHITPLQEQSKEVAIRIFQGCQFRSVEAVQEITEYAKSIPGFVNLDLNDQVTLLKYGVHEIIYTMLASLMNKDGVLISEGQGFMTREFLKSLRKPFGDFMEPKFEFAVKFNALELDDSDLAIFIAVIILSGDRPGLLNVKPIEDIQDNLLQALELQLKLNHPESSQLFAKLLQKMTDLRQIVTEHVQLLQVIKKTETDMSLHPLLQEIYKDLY
human Retinoic Acid Receptor beta (RARb), RARB (gene 5915), sequence (P10826 whole entry, looked up): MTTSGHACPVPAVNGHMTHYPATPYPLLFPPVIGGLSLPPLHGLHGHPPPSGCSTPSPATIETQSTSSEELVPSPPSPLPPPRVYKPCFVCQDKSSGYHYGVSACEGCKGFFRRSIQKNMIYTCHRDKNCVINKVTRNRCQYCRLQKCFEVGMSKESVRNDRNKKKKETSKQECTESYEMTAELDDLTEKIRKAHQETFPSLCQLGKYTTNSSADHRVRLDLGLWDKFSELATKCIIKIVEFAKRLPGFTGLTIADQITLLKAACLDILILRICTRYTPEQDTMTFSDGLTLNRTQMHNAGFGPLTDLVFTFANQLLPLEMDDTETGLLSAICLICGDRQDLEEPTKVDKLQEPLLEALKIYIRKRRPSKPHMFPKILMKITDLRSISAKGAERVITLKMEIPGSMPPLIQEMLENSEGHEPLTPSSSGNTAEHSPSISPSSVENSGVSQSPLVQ

OC(CCl)CCl
not listed: [12] | [13] | [14] | [15] | [16] | [17] | [18]
inactive: all other assays above

CC(C)CC(C)O (centres undefined)
not listed: [5] | [10] | [14] | [15] | [16] | [17] | [18]
inactive: all other assays above

CCc1cccc(CC)c1N
not listed: [6] | [10] | [13] | [16] | [17] | [18]
inactive: all other assays above

O=S(=O)(O)CCC(F)(F)C(F)(F)C(F)(F)C(F)(F)C(F)(F)C(F)(F)F
not listed: [6] | [12]
inactive: all other assays above

CC(C)C(=O)Nc1ccc([N+](=O)[O-])c(C(F)(F)F)c1
inactive: [1] | [2] | [3] | [7] | [8] | [9] | [12] | [11]
active: [4] 26.1 µM | [17] 49 µM | [15] 6.92 µM

O=C1CN(N=Cc2ccc([N+](=O)[O-])o2)C(=O)N1
active: [11] 13.6 µM
not listed: [1] | [2] | [10] | [13] | [16] | [18]
inactive: all other assays above

OC[C@H]1O[C@@H]2O[C@H]3[C@H](O)[C@@H](O)[C@@H](O[C@H]4[C@H](O)[C@@H](O)[C@@H](O[C@H]5[C@H](O)[C@@H](O)[C@@H](O[C@H]6[C@H](O)[C@@H](O)[C@@H](O[C@H]7[C@H](O)[C@@H](O)[C@@H](O[C@H]1[C@H](O)[C@H]2O)O[C@@H]7CO)O[C@@H]6CO)O[C@@H]5CO)O[C@@H]4CO)O[C@@H]3CO
not listed: [5] | [10] | [14] | [15] | [16] | [17]
inactive: all other assays above

c1ccc2c(c1)-c1cccc3c1c-2cc1ccccc13
active: [9] 0.148 µM
not listed: [5] | [6] | [10] | [16]
inactive: all other assays above

NC(=O)NN=Cc1ccc([N+](=O)[O-])o1
not listed: [10] | [13] | [14] | [15] | [16] | [18]
inactive: all other assays above

c1ccc(C(O[C@@H]2CCCN(CCc3ccc4c(c3)OCO4)C2)c2ccccc2)cc1
active: [4] 23.3 µM | [5] 52.6 µM | [7] 27.5 µM | [11] 28.5 µM | [17] 20.7 µM | [15] 0.916 µM
not listed: [10] | [13] | [16] | [18]
inactive: all other assays above

CCCCCCCC1CCC(=O)O1 (centres undefined)
not listed: [1] | [2] | [16]
inactive: all other assays above

O=C(O)c1ccc2c(c1)nc(C(=O)NC1CCN(C3CC3)CC1)n2Cc1cc(-c2ccc(Cl)s2)on1
active: [17] 1.03 µM
not listed: [12] | [13] | [15] | [16] | [18]
inactive: all other assays above

O=c1[nH]cnc2c1ncn2[C@H]1CC[C@@H](CO)O1
not listed: [5] | [10] | [13] | [18]
inactive: all other assays above

CCCCCCCCCCCCCCCCOS(=O)(=O)O
active: [2] 24.6 µM | [5] 24.9 µM | [10] 9.15 µM | [17] 16.9 µM
inactive: [1] | [3] | [4] | [7] | [8] | [9] | [11] | [15]
